Values joined by “and” are separate entries in the source; they are usually repeats but may differ in a detail not shown here. Equal values may be shown once. Inconclusive results are not listed. Active and inactive are the calls of the source. Calls come from the whole dose curve; as a rule, active = well fitted curve in the direction sought with a large enough effect; inconclusive = small, poorly fitted or top-dose-only effect, or another doubt; inactive = no such curve, though single readings can be large; an effect the other way counts as inactive or inconclusive. Residues, ends and D or L forms follow the SMILES beside them. *: point of attachment. Cbz = O=C(OCc1ccccc1)*
Key:
[1] = target: Cellular tumor antigen p53 (Homo sapiens) (UniProt P04637); assay: Primary qHTS for small molecule compounds that upregulate eGFP-tagged delta133p53alpha (in N-terminal) cells. (AID 2060322); conditions: NCI-H358 eGFP-delta133p53alpha fluorescence, 24 h; activation: active compounds read high; note: nearly all actives have a fitted effect of over 75% in size;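 for activation: series mostly up to about 56 µM; 0% = DMSO vehicle and 100% = reference activator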
Procedure, shortened: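 NCI-H358 cells pre-induced 24 h with 10 ng/ml doxycycline to express N-terminal eGFP-delta133p53alpha, then dosed 24 h at 37C without doxycycline; fixed, Hoechst-stained, GFP intensity by laser scanning cytometry, normalized to DMSO (0%) and 57.5 uM 5-azacytidine (100%).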

[2] = BET inhibitor-based combinations targeting novel dependencies in MECOM-rearranged (r) AML: OCI-AML3 cell line (AID 2202232); conditions: Potency: OCI-AML3 viability; note: nearly all actives have a fitted effect of over 35% in size
Procedure, shortened: (§1)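 Readout: CellTiter-Glo luminescence. Exposure: 48 h, 11 concentrations, 500 cells/well. Metric: AUC and within-line Z-AUC after DMSO/empty-well normalization.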

[3] = BET inhibitor-based combinations targeting novel dependencies in MECOM-rearranged (r) AML: MV-4-11 cell line (AID 2202233); note: nearly all actives have a fitted effect of over 45% in size
Procedure, shortened: (§2)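 Seeding density was 500 cells/well, and drug exposure lasted 48 hr under standard culture conditions. Read-out used CellTiter-Glo reagent with a 15 min room-temperature incubation before luminescence measurement; AUC and Z-AUC summarize the normalized responses.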

[4] = BET inhibitor-based combinations targeting novel dependencies in MECOM-rearranged (r) AML: HNT-34 cell line (AID 2202234); note: nearly all actives have a fitted effect of over 35% in size
Procedure, shortened: as §2

[5] = BET inhibitor-based combinations targeting novel dependencies in MECOM-rearranged (r) AML: UCSD-AML1 cell line (AID 2202235); note: nearly all actives have a fitted effect of over 40% in size
Procedure, shortened: as §2

[6] = BET inhibitor-based combinations targeting novel dependencies in MECOM-rearranged (r) AML: AML-191 cell line (AID 2202236; note: nearly all actives have a fitted effect of over 35% in size)
Procedure, shortened: as §1

[7] = BET inhibitor-based combinations targeting novel dependencies in MECOM-rearranged (r) AML: AML-194 cell line (AID 2202237; note: nearly all actives have a fitted effect of over 40% in size)
Procedure, shortened: as §1
Potency is the fitted concentration of half-maximal effect.

Chain of Cellular tumor antigen p53 (Homo sapiens) (P04637 whole entry, looked up): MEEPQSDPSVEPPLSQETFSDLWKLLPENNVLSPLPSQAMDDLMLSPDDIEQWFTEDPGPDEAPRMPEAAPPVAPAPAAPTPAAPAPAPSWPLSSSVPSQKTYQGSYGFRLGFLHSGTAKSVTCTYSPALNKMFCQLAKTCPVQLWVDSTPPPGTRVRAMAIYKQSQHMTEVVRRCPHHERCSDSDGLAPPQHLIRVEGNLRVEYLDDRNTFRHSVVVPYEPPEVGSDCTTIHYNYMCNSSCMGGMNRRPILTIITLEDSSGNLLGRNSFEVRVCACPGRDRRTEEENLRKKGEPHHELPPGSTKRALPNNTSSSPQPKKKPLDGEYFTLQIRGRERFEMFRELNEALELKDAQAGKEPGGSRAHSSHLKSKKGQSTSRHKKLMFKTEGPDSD

Cc1c(C)c2c(c(C)c1O)CCC(C)(COc1ccc(CC3SC(=O)NC3=O)cc1)O2 (stereo not drawn)
active: Potency [4] 18600 nM
inactive: activation [1] -7.34% | Potency [2] | Potency [3] | Potency [5] | Potency [6] | Potency [7]

CNC[C@H](O)[C@@H](O)[C@H](O)[C@H](O)CO
inactive: activation [1] -10% | Potency [2] | Potency [3] | Potency [4] | Potency [5] | Potency [6] | Potency [7]

Cc1c(C(=O)NN2CCCCC2)nn(-c2ccc(Cl)cc2Cl)c1-c1ccc(Cl)cc1
inactive: activation [1] 8.47% and -3.72% | Potency [2] | Potency [5]
active: Potency [3] 20900 nM

OC1CCC(Nc2ncc3nc(Nc4c(F)cc(F)cc4F)n([C@@H]4CCOC4)c3n2)CC1 (stereo partly drawn)
active: Potency [2] 18600 nM | Potency [3] 20900 nM | Potency [6] 16600 nM
inactive: activation [1] 52.2% | Potency [5]

CC(C)(C)OC(=O)CN(Cc1ccc(Cl)cc1)Cc1ccc([N+](=O)[O-])s1
inactive: activation [1] -41.8% | Potency [5] | Potency [6] | Potency [7]
active: Potency [2] 7420 nM | Potency [3] 18600 nM

C/C=C/C(=O)N(CC)c1ccccc1C
inactive: activation [1] -2.82% | Potency [2] | Potency [3] | Potency [4] | Potency [5] | Potency [7]

c1coc(CNc2ncnc3nc[nH]c23)c1
inactive: activation [1] -14.3% | Potency [2] | Potency [3] | Potency [5] | Potency [7]

CCCCCCNC(=O)n1cc(F)c(=O)[nH]c1=O
inactive: activation [1] -29.9% and -7.59%
active: Potency [2] 1860 nM | Potency [3] 1660 nM | Potency [5] 7420 nM

COc1cccc2c1CCCC2CCCN1CCN(C2CCCCC2)CC1 (stereo not drawn)
active: Potency [2] 11800 nM | Potency [3] 16600 nM | Potency [6] 5900 nM
inactive: activation [1] 0.872% | Potency [7]

NC1=N[C@H]2[C@H](CS[C@H]2CCCCC(=O)O)N1
inactive: activation [1] -4.3% | Potency [2] | Potency [3] | Potency [4] | Potency [6] | Potency [7]

O=C(O)[C@H](Cc1c[nH]c2ccccc12)N1C(=O)c2ccccc2C1=O
inactive: activation [1] -29% | Potency [2] | Potency [3] | Potency [4] | Potency [6] | Potency [7]
active: Potency [5] 3320 nM

CC(C)C[C@@H](C=O)NC(=O)[C@H](CC(C)C)NC(=O)[C@H](CC(C)C)NC(=O)OCc1ccccc1 (Cbz-Leu-Leu-Leu-aldehyde)
active: Potency [1] 2730 nM | Potency [2] 1860 nM | Potency [3] 2350 nM | Potency [4] 2350 nM | Potency [6] 2350 nM | Potency [7] 2630 nM

Cc1ccc(C(C)(O)c2nc3ccccc3s2)c(C)c1 (stereo not drawn)
inactive: activation [1] 5.91% | Potency [2] | Potency [5] | Potency [6] | Potency [7]
active: Potency [3] 18600 nM

CC1(CN2CCC(n3c(=O)[nH]c4ccccc43)CC2)OCc2ccccc2-n2cccc21 (stereo not drawn)
active: Potency [2] 16600 nM | Potency [3] 14800 nM
inactive: activation [1] -25.4% and -3.95% | Potency [5]

Clc1ccc(C(Cn2ccnc2)OCc2ccc(Sc3ccccc3)cc2)c(Cl)c1 (stereo not drawn)
active: Potency [3] 14800 nM | Potency [5] 20900 nM
inactive: activation [1] -3.95% and 8.63% | Potency [2]

Nc1nc(=O)n([C@H]2C[C@H](O)[C@@H](CO)O2)cc1F
inactive: activation [1] -4.59%
active: Potency [2] 132 nM | Potency [3] 14.8 nM | Potency [6] 186 nM | Potency [7] 742 nM

Nc1cc(C(Cl)=C(Cl)Cl)c(S(N)(=O)=O)cc1S(N)(=O)=O
inactive: activation [1] 44.6% | Potency [2] | Potency [3] | Potency [4] | Potency [5] | Potency [6] | Potency [7]

C[C@H](NC(=O)[C@@H](O)c1cc(F)cc(F)c1)C(=O)N[C@@H]1C(=O)N(C)c2ccccc2-c2ccccc21
inactive: activation [1] 10.4% | Potency [2] | Potency [3] | Potency [4] | Potency [5] | Potency [7]

COc1c(C)cnc(Cn2cnc3c(Cl)nc(N)nc32)c1C
inactive: activation [1] -17.3%
active: Potency [2] 372 nM | Potency [3] 118 nM | Potency [5] 209 nM | Potency [6] 525 nM

O=C1CN2Cc3c(ccc(Cl)c3Cl)N=C2N1
inactive: activation [1] -11.4% | Potency [2] | Potency [3] | Potency [4] | Potency [5] | Potency [7]

COc1ccc2c3n(c(=NC(=O)c4cccnc4)nc2c1OC)CCN3
active: Potency [2] 235 nM | Potency [3] 148 nM | Potency [4] 332 nM | Potency [7] 1180 nM
inactive: activation [1] -16.5%

Nc1ncnc2ccccc12
inactive: activation [1] 22.8% | Potency [2] | Potency [3] | Potency [4] | Potency [5] | Potency [6] | Potency [7]
